Molecules are shown by their SMILES.

For assay [1], the target named is T1, Ephrin type-B receptor 2 (Homo sapiens) (UniProt P29323).
T1 sequence (whole entry): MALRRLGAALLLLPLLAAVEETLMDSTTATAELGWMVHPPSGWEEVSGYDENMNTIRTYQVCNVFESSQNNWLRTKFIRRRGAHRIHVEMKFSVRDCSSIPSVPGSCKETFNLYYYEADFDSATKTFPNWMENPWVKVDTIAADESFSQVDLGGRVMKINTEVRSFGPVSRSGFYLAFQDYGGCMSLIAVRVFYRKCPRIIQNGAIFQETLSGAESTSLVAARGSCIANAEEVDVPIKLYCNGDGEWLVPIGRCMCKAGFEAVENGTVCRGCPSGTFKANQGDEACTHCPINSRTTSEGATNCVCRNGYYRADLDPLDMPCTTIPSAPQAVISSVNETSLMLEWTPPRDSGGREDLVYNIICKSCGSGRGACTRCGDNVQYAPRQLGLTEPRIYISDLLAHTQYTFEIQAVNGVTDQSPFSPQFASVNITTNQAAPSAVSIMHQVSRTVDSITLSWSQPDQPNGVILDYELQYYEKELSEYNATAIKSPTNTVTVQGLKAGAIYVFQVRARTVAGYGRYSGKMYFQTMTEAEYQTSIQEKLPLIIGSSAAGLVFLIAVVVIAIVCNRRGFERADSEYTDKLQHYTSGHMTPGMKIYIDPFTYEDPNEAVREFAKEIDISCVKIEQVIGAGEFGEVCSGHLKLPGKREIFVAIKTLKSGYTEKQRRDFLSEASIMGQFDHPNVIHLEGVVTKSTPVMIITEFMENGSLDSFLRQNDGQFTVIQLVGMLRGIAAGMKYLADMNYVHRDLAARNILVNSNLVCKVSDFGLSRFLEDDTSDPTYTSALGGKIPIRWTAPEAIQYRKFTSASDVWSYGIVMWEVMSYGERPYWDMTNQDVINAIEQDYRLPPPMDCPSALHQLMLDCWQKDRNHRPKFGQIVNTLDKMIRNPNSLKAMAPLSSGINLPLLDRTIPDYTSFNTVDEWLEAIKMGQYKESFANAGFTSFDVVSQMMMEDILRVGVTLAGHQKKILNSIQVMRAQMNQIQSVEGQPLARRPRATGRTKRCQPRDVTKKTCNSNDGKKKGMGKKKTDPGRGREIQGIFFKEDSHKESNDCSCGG
As to conditions: at 1 µM.

Assay [2] concerns the target T2, Ephrin type-B receptor 3 (Homo sapiens) (UniProt P54753).
T2 sequence (whole entry): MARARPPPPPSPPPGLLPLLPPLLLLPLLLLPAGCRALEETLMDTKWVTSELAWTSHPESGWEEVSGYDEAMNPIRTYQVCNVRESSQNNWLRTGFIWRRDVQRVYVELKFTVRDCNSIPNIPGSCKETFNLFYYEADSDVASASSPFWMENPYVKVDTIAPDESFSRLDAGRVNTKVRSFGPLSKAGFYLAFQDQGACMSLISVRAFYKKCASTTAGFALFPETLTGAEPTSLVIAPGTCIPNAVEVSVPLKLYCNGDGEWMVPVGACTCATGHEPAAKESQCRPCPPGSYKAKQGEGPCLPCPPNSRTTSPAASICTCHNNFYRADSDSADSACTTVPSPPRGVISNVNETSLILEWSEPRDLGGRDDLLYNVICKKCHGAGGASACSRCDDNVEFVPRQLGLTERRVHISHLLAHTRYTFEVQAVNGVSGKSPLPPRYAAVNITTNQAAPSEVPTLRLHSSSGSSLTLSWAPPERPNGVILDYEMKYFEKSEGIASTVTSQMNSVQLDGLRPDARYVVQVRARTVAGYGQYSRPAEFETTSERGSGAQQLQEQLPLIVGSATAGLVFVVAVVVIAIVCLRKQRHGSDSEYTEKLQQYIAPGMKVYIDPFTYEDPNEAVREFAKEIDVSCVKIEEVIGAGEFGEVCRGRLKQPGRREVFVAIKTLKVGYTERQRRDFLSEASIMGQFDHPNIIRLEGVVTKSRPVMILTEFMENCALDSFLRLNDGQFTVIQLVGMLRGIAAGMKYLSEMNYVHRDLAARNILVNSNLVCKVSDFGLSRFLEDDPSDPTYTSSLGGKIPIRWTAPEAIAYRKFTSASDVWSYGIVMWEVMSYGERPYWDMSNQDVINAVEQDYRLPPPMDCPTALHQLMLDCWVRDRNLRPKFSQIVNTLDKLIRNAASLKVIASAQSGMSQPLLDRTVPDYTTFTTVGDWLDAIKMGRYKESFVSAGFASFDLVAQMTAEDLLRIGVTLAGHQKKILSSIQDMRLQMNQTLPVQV
The conditions noted are these: at 0.1 µM.

Assay [3] addresses T2, Ephrin type-B receptor 3 (Homo sapiens). The conditions noted are these: at 1 µM.
In assay [4] the target is T3, Ephrin type-B receptor 4 (Homo sapiens) (UniProt P54760).
T3 sequence (whole entry): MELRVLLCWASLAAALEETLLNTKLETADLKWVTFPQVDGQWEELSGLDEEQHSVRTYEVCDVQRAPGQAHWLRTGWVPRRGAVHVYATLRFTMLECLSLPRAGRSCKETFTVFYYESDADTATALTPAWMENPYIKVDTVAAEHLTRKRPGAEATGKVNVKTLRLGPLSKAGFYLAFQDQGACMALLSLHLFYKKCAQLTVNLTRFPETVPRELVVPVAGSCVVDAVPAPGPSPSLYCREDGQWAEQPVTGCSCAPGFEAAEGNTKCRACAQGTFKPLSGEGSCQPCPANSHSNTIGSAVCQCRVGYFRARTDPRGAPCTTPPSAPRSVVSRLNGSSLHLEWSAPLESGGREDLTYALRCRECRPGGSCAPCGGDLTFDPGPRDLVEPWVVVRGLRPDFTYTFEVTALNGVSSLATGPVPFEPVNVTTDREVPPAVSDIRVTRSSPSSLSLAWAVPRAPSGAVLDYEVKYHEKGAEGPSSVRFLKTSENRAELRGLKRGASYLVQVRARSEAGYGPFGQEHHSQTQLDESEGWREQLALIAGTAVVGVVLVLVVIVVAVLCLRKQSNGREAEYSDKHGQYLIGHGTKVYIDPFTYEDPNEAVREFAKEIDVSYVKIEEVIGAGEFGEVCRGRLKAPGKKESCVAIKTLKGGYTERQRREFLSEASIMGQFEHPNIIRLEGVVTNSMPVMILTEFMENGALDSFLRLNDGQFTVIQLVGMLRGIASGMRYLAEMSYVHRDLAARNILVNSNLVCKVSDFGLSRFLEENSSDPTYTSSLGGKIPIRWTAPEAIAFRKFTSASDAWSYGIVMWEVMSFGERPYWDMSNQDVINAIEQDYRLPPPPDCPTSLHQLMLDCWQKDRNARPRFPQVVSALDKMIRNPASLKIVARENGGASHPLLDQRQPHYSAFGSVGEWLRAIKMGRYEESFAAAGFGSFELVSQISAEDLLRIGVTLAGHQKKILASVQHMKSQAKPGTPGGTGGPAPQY
As to conditions: at 0.1 µM.

The target of assay [5] is T3, Ephrin type-B receptor 4 (Homo sapiens). As to conditions: at 1 µM.
Assay [6] has as its target Receptor tyrosine-protein kinase erbB-2 (Homo sapiens) (UniProt P04626). The conditions noted are these: at 0.1 µM.
For assay [7] the target is unchanged. As to conditions: at 1 µM.
The target of assay [8] is Receptor tyrosine-protein kinase erbB-4 (Homo sapiens) (UniProt Q15303). As to conditions: at 0.1 µM.
Chain of Receptor tyrosine-protein kinase erbB-4 (Homo sapiens) (Q15303 whole entry): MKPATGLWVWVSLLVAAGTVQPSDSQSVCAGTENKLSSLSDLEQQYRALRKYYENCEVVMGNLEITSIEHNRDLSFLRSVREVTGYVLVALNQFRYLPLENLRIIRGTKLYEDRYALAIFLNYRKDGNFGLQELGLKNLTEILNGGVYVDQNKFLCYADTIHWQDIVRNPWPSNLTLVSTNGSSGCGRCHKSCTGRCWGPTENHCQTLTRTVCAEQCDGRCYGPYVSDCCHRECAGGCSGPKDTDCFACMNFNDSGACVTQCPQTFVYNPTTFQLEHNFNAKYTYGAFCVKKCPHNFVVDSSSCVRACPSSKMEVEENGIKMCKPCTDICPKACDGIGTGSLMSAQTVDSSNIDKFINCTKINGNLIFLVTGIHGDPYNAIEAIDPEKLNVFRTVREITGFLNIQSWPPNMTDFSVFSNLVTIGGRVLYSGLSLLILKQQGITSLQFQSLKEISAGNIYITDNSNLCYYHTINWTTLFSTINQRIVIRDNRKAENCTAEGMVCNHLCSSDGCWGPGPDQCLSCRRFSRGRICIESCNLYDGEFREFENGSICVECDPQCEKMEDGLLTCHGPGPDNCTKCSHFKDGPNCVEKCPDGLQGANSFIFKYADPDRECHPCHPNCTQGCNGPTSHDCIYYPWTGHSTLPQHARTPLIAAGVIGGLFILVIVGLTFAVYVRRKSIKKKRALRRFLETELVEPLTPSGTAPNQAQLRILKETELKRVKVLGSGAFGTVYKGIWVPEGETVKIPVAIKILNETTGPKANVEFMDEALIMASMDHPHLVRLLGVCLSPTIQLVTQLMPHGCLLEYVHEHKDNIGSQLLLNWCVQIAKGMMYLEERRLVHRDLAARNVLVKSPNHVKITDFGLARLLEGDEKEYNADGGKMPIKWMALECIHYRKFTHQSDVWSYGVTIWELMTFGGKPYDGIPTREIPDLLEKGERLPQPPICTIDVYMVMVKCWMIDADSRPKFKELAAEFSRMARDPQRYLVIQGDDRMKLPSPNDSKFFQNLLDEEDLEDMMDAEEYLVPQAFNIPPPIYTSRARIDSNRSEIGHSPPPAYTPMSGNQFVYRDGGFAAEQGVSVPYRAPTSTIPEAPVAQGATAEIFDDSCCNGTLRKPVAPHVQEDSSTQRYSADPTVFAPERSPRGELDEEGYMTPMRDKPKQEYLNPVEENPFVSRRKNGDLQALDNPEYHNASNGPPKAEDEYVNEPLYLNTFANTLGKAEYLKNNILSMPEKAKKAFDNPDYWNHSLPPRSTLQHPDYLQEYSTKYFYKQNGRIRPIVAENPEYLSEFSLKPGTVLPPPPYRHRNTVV
Assay [9] shares this target. The conditions noted are these: at 1 µM.
For assay [10], the target named is Tyrosine-protein kinase Fer (Homo sapiens) (UniProt P16591). As to conditions: at 0.1 µM.
Chain of Tyrosine-protein kinase Fer (Homo sapiens) (P16591 whole entry, looked up): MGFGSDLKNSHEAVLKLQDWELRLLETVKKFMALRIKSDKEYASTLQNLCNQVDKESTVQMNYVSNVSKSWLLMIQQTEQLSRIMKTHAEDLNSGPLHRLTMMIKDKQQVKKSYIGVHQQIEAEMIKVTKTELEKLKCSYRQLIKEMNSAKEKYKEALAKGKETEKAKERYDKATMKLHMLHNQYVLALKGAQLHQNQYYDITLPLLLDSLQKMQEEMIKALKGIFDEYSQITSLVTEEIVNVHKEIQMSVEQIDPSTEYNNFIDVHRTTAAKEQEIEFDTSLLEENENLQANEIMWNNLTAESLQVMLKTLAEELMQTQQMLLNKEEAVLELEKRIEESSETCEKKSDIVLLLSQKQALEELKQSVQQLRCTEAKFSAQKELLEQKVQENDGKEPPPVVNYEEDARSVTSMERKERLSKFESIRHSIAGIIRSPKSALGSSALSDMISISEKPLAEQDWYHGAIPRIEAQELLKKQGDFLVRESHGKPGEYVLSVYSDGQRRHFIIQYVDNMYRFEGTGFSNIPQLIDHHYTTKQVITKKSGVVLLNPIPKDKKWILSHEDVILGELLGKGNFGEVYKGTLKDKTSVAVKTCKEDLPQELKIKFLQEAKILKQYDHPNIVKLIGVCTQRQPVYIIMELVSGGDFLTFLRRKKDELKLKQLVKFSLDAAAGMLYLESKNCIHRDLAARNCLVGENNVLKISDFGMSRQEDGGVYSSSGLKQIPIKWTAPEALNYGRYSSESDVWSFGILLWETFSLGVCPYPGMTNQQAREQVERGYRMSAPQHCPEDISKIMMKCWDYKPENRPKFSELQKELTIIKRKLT
The target is the same in assay [11]. As to conditions: at 1 µM.
The target in assay [12] is Tyrosine-protein kinase Fes/Fps (Homo sapiens) (UniProt P07332). The conditions noted are these: at 0.1 µM.
Assay [13] shares this target. The conditions noted are these: at 1 µM.
Assay [14] deals with Fibroblast growth factor receptor 1 (Homo sapiens) (UniProt P11362). The conditions noted are these: at 0.1 µM.
Chain of Fibroblast growth factor receptor 1 (Homo sapiens) (P11362 22-822 limits assumed): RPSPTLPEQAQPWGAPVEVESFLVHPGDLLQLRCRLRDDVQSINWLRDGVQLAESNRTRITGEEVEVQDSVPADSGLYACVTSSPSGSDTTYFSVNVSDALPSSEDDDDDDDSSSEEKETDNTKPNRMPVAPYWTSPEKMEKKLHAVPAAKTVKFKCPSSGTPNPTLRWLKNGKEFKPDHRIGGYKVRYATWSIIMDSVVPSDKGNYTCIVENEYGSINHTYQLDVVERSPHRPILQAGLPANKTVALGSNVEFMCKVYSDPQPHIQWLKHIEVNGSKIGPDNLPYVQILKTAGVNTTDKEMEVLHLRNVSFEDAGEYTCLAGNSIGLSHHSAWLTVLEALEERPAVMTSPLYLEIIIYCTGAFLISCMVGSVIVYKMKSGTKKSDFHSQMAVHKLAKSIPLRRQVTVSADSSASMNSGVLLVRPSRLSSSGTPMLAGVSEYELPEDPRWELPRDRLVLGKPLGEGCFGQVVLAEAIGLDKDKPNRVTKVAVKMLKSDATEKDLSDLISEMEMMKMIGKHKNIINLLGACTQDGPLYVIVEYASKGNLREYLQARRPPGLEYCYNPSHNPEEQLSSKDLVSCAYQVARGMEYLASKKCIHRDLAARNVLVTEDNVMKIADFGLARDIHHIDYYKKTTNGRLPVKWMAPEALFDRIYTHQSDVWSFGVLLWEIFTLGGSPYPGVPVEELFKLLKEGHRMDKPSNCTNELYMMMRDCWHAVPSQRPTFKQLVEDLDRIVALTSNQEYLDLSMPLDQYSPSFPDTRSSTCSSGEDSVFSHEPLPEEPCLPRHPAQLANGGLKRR
Assay [15] has the same target. As to conditions: at 1 µM.
Assay [16] concerns the target Fibroblast growth factor receptor 2 (Homo sapiens) (UniProt P21802). As to conditions: at 0.1 µM.
For assay [17] the target is unchanged. As to conditions: at 1 µM.
The target in assay [18] is Fibroblast growth factor receptor 3 (Homo sapiens) (UniProt P22607). As to conditions: at 0.1 µM.
For assay [19] the target is unchanged. The conditions noted are these: at 1 µM.
Assay [20] deals with Fibroblast growth factor receptor 4 (Homo sapiens) (UniProt P22455). As to conditions: at 0.1 µM.
Chain of Fibroblast growth factor receptor 4 (Homo sapiens) (P22455 22-802 limits assumed): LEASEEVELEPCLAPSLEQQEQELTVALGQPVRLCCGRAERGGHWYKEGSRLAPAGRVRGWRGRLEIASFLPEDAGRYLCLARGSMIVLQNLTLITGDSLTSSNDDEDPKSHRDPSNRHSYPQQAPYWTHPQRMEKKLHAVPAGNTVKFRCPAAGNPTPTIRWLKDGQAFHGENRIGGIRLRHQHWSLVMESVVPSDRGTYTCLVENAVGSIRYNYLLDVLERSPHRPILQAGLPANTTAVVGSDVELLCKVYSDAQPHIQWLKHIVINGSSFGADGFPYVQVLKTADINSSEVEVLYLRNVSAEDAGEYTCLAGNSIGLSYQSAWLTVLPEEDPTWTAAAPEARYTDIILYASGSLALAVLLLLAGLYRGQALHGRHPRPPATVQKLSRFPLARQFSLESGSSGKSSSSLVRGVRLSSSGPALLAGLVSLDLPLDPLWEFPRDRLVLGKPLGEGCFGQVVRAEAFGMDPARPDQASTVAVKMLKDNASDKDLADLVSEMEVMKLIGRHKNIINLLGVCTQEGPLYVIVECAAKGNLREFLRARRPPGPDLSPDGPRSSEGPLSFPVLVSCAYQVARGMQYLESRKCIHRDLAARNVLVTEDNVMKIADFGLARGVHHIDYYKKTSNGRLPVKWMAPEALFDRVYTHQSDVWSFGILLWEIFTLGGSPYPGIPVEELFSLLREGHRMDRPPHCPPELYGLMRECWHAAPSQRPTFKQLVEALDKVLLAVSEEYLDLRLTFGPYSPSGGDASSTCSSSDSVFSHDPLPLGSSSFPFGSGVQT

Chain of Fibroblast growth factor receptor 2 (Homo sapiens) (P21802 22-821 limits assumed): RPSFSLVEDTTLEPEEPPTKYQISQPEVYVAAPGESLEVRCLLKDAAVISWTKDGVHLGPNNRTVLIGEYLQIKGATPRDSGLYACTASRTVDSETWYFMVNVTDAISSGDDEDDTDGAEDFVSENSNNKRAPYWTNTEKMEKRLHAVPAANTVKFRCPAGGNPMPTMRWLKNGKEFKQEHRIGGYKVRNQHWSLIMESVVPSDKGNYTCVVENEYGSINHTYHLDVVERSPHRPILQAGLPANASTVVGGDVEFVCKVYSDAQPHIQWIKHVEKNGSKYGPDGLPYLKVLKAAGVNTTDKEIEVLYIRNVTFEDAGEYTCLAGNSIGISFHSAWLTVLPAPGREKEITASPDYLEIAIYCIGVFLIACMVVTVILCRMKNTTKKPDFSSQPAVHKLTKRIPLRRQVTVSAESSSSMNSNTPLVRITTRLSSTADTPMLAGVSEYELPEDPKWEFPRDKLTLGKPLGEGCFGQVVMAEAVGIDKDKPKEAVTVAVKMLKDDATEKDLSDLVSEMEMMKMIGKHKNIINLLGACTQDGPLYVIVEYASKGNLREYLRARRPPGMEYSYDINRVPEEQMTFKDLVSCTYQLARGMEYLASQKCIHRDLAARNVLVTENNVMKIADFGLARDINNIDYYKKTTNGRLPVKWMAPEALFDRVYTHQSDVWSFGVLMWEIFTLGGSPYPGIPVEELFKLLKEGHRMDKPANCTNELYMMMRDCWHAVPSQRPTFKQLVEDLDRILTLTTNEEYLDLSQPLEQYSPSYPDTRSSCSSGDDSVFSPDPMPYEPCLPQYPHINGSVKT

Consider `CC1(C)CC(n2cnc(-c3ccc(F)cc3)c2-c2ccnc(N)n2)CC(C)(C)N1`, for which the inhibition (as a rule, the relative decrease from the control value, in per cent) in assay [1] was 4.85%; in assay [2], 3.09%; in assay [3], 1.51%; in assay [4], 0.27%; in [5], 0.62%; in assay [6], -1.2%. In addition, the inhibition in assay [7] was -3.03%; in [8] it was 0.19%; in [9], 3.58%; in assay [10], 3.41%; in [11], 0.17%; in assay [12], -0.11%. For the same compound, the inhibition in assay [13] was -0.76%; in assay [14] it was 6.46%; in [15], 1.68%; in [16] it was -0.84%; in assay [17], -0.31%; in [18], 1.59%. The values for the inhibition in [19] and in [20] were 1.55% and -1.33%, respectively.

On to `COc1cc(Nc2ncc(-c3ccccc3)o2)cc(OC)c1`, for which the inhibition in assay [1] stood at 11.5%; in [2], 3.34%; in assay [3], 3.15%; in assay [4], 1.28%; in [5] it was 4.64%; in assay [6], 2.1%. Besides, the inhibition in assay [7] worked out at 3.72%; in [8], 9.38%; in assay [9], 14.6%; in assay [10] it was 0.58%; in assay [11], 3.14%; in assay [12] it was 3.89%. For the same compound, the inhibition in assay [13] stood at 3.89%; in assay [14], 2.6%; in assay [15] it was 7.89%; in [16], 3.62%; in assay [17] it was 11.7%; in assay [18] it was 1.91%. Besides, the inhibition in assay [19] is 10.2%; in assay [20], -1.24%.

In the case of `FC(F)(F)CNc1nccc(-c2cnn3ncccc23)n1`, the inhibition amounted to 4.55% in [1]; 4.36% in assay [2]; 3.96% in [3]; 0.32% in assay [4]; 1.93% in [5]; 4.52% in assay [6]. For the same compound, the inhibition amounted to 3.89% in assay [7]; 13.2% in [8]; 14% in [9]; 1.02% in [10]; 0.92% in [11]; 2.11% in [12]. In addition, the inhibition in [13] was determined as 1.66%; in assay [14], 4.83%; in assay [15], 2.89%; in [16] it was 4.25%; in [17], 3.09%; in assay [18] it was 3.73%. The inhibition came out at 2.58% in assay [19] and 1.62% in assay [20].

In the case of `Cc1nnc(-c2cccc(-c3ccc(C(=O)NCC4CC4)cc3)c2)o1`, the inhibition came out at 9.32% in assay [1]; 4.24% in [2]; 5.58% in assay [3]; 1.46% in assay [4]; 2.08% in [5]; 2.59% in [6]. Also, the inhibition in assay [7] stood at 5.51%; in assay [8] it was 8.69%; in [9] it was 12.5%; in assay [10], 3.39%; in [11], 3.05%; in assay [12], 4.04%. The inhibition in assay [13] is 4.25%; in assay [14] it was 2.64%; in assay [15], 0.61%; in [16], 4.95%; in assay [17], 5.08%; in assay [18] it was 6.23%. Besides, the inhibition in [19] is 6.22%; in assay [20], -0.29%.

With `Cc1cc(O)cc(C)c1/C=C/c1cncc(C(=O)OC(C)(C)C)c1`, the inhibition in [1] came to 68%; in assay [2], 17.4%; in assay [3], 49.2%; in assay [4], 24.8%; in [5], 70.4%; in assay [6], 1.78%. The inhibition turned out to be 2.48% in assay [7]; 8.1% in assay [8]; 16.1% in assay [9]; 4.09% in [10]; 3.02% in [11]; 1.48% in assay [12]. Besides, the inhibition in assay [13] came to 2.34%; in assay [14] it was 1.91%; in assay [15], 3.93%; in assay [16], 1.65%; in assay [17], 5.08%; in assay [18], 7.81%. Further, the results for the inhibition in [19] and in [20] were 7.63% and 1.4%, respectively.

As for `CCS(=O)(=O)c1ccc(OC)c(Nc2ncc(-c3cccc(F)c3)o2)c1`, the inhibition in [1] came to 45.9%; in assay [2] it was 3.05%; in assay [3], 6.76%; in assay [4], 5.59%; in assay [5], 31.7%; in assay [6] it was 38.7%. Also, the inhibition in assay [7] was found to be 5.62%; in assay [8], 9.46%; in [9], 17.8%; in [10] it was 2.32%; in assay [11] it was 8.9%; in [12] it was 4.72%. Moreover, the inhibition in assay [13] came to 4.79%; in assay [14], 12.7%; in [15], 46.2%; in assay [16], 40.5%; in assay [17] it was 69.8%; in assay [18] it was 52.9%. Further, the inhibition in assay [19] worked out at 77.3%; in assay [20], 5.31%.

As to `OCCCNc1nccc(-c2c(-c3ccc(F)cc3)nn3cc(C(F)(F)F)ccc23)n1`, the inhibition in assay [1] was found to be 28.2%; in [2] it was 4.77%; in assay [3], 1.45%; in [4], 1.6%; in assay [5], 7.56%; in assay [6] it was 0.24%. Also, the inhibition in [7] is -0.41%; in [8], 8.07%; in assay [9] it was 14.4%; in [10], 1.98%; in assay [11], 2.56%; in assay [12] it was 1.95%. The inhibition in assay [13] was 2.62%; in assay [14], 6%; in assay [15], 6.47%; in assay [16] it was 0.64%; in assay [17] it was 3.29%; in assay [18], 2.01%. The inhibition came out at 1.53% in assay [19] and 1.17% in assay [20].

(Values after ChEMBL document CHEMBL1961873, “Compounds: GSK PKIS; Assays: Nanosyn kinase panel” (2012).)
